Data: PubChem BioAssay (EPA / NIEHS)
Records with an inconclusive call do not appear. The source made the active and inactive calls. The calls were made as follows: active = hit-call score of the fitted dose curve at least 0.9, where 1 is the maximum; inconclusive = response in the unintended direction; inactive = score below 0.9.

The molecules below were run against Androgen receptor (Homo sapiens) (UniProt P10275) (assay: ATG_AR_TRANS: Attagene TRANS-FACTORIAL HepG2 Assay for human Androgen Receptor (AR) (AID 2282973)). Settings: HepG2 Attagene TRANS-FACTORIAL AR reporter transcription.
Sequence of Androgen receptor (Homo sapiens) (P10275 whole entry, looked up, the tested form may be a part): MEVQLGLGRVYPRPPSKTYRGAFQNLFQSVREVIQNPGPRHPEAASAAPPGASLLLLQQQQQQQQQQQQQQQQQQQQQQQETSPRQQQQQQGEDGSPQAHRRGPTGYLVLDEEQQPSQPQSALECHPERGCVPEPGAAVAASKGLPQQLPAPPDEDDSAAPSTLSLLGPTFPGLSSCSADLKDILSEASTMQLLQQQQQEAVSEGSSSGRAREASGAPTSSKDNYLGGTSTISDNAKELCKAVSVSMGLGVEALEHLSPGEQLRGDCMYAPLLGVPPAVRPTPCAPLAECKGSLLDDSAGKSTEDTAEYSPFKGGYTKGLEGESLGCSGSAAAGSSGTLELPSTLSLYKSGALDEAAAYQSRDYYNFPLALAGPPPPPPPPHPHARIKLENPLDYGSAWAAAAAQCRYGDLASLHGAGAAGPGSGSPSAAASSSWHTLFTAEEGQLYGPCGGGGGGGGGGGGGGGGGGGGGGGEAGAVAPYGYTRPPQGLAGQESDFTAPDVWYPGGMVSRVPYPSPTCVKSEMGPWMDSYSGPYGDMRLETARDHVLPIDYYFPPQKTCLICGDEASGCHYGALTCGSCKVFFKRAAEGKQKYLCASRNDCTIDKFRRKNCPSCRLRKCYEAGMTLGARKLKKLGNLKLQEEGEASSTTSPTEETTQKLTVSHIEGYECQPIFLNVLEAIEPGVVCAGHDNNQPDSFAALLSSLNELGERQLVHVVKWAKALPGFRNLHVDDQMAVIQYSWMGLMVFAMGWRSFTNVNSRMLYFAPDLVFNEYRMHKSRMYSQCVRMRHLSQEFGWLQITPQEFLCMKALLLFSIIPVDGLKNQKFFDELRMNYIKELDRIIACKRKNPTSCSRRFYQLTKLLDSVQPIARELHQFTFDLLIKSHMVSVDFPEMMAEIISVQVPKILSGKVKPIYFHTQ
How it was run: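 Transcriptional activity of an exogenous AR–Gal4 fusion read as GAL4-UAS reporter transcript levels in transfected human HepG2 cells after 24 h dosing. Detection via RT-PCR, 6-FAM labelling, HpaI digest and capillary electrophoresis; increase over DMSO baseline.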

outcome, inactive:
[Co], NCCCN1CCN(CCCN)CC1, NCC1CCCC(CN)C1 (stereo not drawn), Cc1cc(=O)n(-c2ccccc2)n1C, OCC1CCC(CO)CC1 (stereo not drawn), O=C1C=CC(=O)N1c1ccccc1, COc1ccc(C(=O)/C(Br)=C\C(=O)O)cc1, C=CCOCC(CO)(CO)CO, O=CC(F)(F)C(F)(F)C(F)(F)F, CCCCCCOC(=O)c1ccccc1O, CCCCCCCCSCCO, Cc1c(C(=O)c2c[nH]n(C)c2=O)ccc(S(C)(=O)=O)c1C1=NOCC1, COC(=O)Cc1cccc2ccccc12, CCCC(=O)c1cc(O)c(O)cc1O, CC(=O)Nc1ccc(S(N)(=O)=O)cc1, CCCCCCCCCC(C)=O, CC1(C)CCC(C)(C)c2cc(C(=O)Nc3ccc(C(=O)O)cc3)ccc21, FC1(F)C=CC(F)(F)C1(F)F, CC(C)(C)c1ccc(OC2CCCCC2O)cc1 (stereo not drawn), CC(=O)OC1CCCCC1C(C)(C)C (stereo not drawn), O=C(Nc1ccccc1)c1cc([N+](=O)[O-])ccc1Cl, NCC(F)(F)C(F)(F)C(F)(F)C(F)(F)C(F)(F)C(F)(F)F, CC1(C)C2=CCCC(C)(C)[C@]23CC[C@H]1C3, CCCCCCCCCCCCCCCCCC[N+](C)(C)Cc1ccccc1, CCOC(=O)OC(=O)OCC, CC(C)(CO)COC(=O)C(C)(C)CO, C=COC(=O)C(C)(C)CCCCCC, CCC(C)(C)c1cc(O)c(C(C)(C)CC)cc1O
